Assay results from PubChem BioAssay (NCI).
The panel holds about 83,000 compounds, 20% with a hit somewhere; the sample as a whole holds those more often.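 96-well plates, one dose, 48 hours. Percent growth reported; active if below 10.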 Values without a mark were called inactive. Calls of active or inactive are those of the source.

tested on: MDA-MB-468 breast; test: NCI-60 one-dose screen, 48 h (100 = growth as untreated, 0 = no growth, -100 = all killed); conditions: 10 µM unless noted

SMILES	growth
C#C[C@]1(O)CC[C@H]2[C@@H]3CC=C4c5sc(C6CC6)nc5CC[C@]4(C)[C@H]3CC[C@@]21C	68.4%
Nc1c(N)c2ccccc2c2ccccc12	103%
Cc1ccc(-c2cc3nc(-c4ccccc4)nc(C(Cl)Cl)n3n2)cc1	-61.4% (active)
C[n+]1ccc(CCc2c[nH]c3ccccc23)cc1	14.4%
CCCCCN(CCCCC)C(C)C(O)c1ccc2cc(Cl)c3ccccc3c2c1 (stereo not given)	91%
CC(=O)c1c[nH]c2ccc(-c3ccnc(Nc4ccc(NC(=O)c5cccc(F)c5)c(CN5CCOCC5)c4)n3)cc12	-32.9% (active)
COc1ncc(-c2ccc3ncnc(Nc4cccc(Cl)c4)c3c2)cc1NS(=O)(=O)C1CC1	-43.9% (active)
CC(C)(C)OC(=O)CC1(O)CCCCC1	94.5%
CCCCCC(=O)c1ccc(OCCCN2CCN(C(=O)OCC)CC2)cc1	47.5%
CN1CCN(c2ccc3nc(-c4ccc5nc(-c6ccc(C(F)(F)F)cc6)[nH]c5c4)[nH]c3c2)CC1	50.6%
O=C(N/N=C/c1cc2ccccc2c2ccccc12)c1cc(O)c(O)c(O)c1	64.9%
O=S(=O)(O)c1cccc2cccnc12	100%
Cn1cc(-c2csc(-c3c[nH]c4ccc(F)cc34)n2)c2cccnc21	-22.7% (active)
O=C1Nc2ccccc2/C1=C/c1ccc[nH]1	-26% (active)
C=CC(=O)Nc1cccc(C)c1Nc1cc(-c2cccnc2Cc2c(C)c(OC)cc(OC)c2C)ncn1	19.5%
Cc1ccsc1/C=C/C1=NCCCN1C	92.4%
COc1ccc(/C(=C2/O[C@@H]([C@H]3COC(C)(C)O3)[C@H]3OC(C)(C)O[C@@H]23)c2cc(OC)c(OC)c(OC)c2)cc1O	113%
Nc1ncc(-c2ccc3ncnc(Nc4cccc(Cl)c4)c3c2)cn1	-26.4% (active)
Cc1ccccc1OCC(O)COc1ccccc1C	105%
Cn1cc(-c2nonc2-c2c[nH]c3ccccc23)c2cccnc21	-12.9% (active)

SMILES	growth
C/C(CCC(=O)O)=N/Nc1ccc([N+](=O)[O-])cc1	83.7%
COc1ccc(/C=C\c2cc(OC)c(OC)c(OC)c2)cc1OC(=O)c1cccc(Cn2cc(CCOC(=O)c3cccc(Cn4nnc5c4C(=O)c4ccccc4C5=O)c3)nn2)c1	5.62% (active)
NNCCc1ccc(NC(=O)CCCc2ccc(C(=O)Nc3ccccc3N)cc2)cc1	72.9%
O=C1c2ccccc2C(=O)c2c1cccc2-n1nnc2ccccc21	109%
OC1COC(OCc2ccccc2)C(O)C1O (stereo not given)	94.8%
CN(C)c1ccc(-c2nc(-c3ccccc3)c(-c3ccccc3)[nH]2)cc1	114%
CCCCCCOc1ccc(/C=N/Nc2cc(C)nc3ccc(Cl)cc23)cc1	-56.7% (active)
Cc1[nH]c(-c2nc3ccccc3[nH]2)c(C)c1C(=O)N1CCc2sccc2C1	70.2%
O=C(O)c1cn(C2CC2)c2cc(N3CCN(C(=O)Nc4nc(-c5ccccc5)cs4)CC3)c(F)cc2c1=O	27.1%
Nc1nc(Nc2ccccc2SSc2ccccc2Nc2nc(N)nc(-c3cccc(Br)c3)n2)nc(-c2cccc(Br)c2)n1	95.4%
CCOC(=S)SCc1ccc(Cl)cc1	106%
CC[C@H](C)[C@H]1NC(=O)[C@@H]([C@H](O)C(C)C)NC(=O)[C@@H](C)N(C)C(=O)[C@H](C)N(C)C(=O)[C@H](CC(C)C)NC(=O)[C@H](CC(C)C)N(C)C(=O)[C@H](C)N(C)C1=O	-5.6% (active)
O=C(Nc1cccc(NC(=O)Nc2cc(C(F)(F)F)ccc2Cl)c1)Nc1cc(C(F)(F)F)ccc1Cl	-8.33% (active)
O=C(Nc1ccc(Cl)c(Cl)c1)OCn1ncc2ccc([N+](=O)[O-])cc21	87%
O=C(COc1ccc(C2SCC(=O)N2c2ccccc2)cc1)c1ccccc1 (stereo not given)	85.3%
CSc1nsc(N)n1	103%
COc1ccc(OC)c([N+](=O)[O-])c1C=O	81.9%
CC1(O)COCCCCOc2c(CN)cccc2NC(=O)c2nc(cnc2N)-c2ccc(cc2)S(=O)(=O)C(C)(C)C1 (stereo not given)	-35.1% (active)
COC(=O)c1ccccc1Cl	109%
O=C(/C=C/c1cccc(Cl)c1Cl)Nc1ncc(Cc2ccccc2Cl)s1	10.4%
